Screening results as filed in PubChem.
Shiga toxin inh: blocks Shiga toxin action in Vero cells | Vero cells, Shiga toxin protein synthesis inhibition reporter | inhibition, % at 38.7 µM | 9.2% of 290,000 active | AID 2315; in the data active means inhibition mostly above about 28%, no sharp cut-off; inactive means mostly below about 43%; further: 0% is about no effect
Tb PYK inh: blocks Trypanosoma brucei pyruvate kinase | 0.12% of 410,000 active | TbPYK enzyme, Kinase-Glo Plus ATP luminescence, 45 min | Q57TT1 | Potency, µM (series often up to 76.8 µM), for inactives: top-dose activity, negative = inhibition, most hits filed as inhibitors; further: potency means the concentration at half of the fitted maximal effect; on the % scale 0 is the no-effect control and ±100 the full control effect; nearly all actives have a fitted effect of over 50% in size
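TbPYK + substrate in 50 mM TEA pH 7.2, 100 mM KCl, 10 mM MgCl2, 0.05% BSA, 0.01% Tween-20; cpd pinned; ADP 130 uM final; 45 min RT; Kinase-Glo Plus 10 min; luminescence endpoint.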
CHX counter: counter-screen for Shiga toxin inhibitors: cycloheximide protein synthesis inhibition; cell reporter, cycloheximide protein synthesis inhibition counterscreen; max response, %; 12% of 300,000 active; AID 2314; in the data active means max response mostly above about 13%, no sharp cut-off; inactive means mostly below about 14%; further: read at 38.3 µM for the half of the compounds with a filed dose; 0% is about no effect
Sm TGR inh: blocks Schistosoma mansoni thioredoxin glutathione reductase; Q962Y6; purified TGR, DTNB reduction, TNB absorbance 405 nm; Potency, µM (series often up to 114 µM), for inactives: at the top dose activity change, negative = inhibition, hits mostly inhibitors; 3% of 360,000 active; further: potency means the concentration at half of the fitted maximal effect; on the % scale 0 is the no-effect control and ±100 the full control effect; nearly all actives have a fitted effect of over 60% in size
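TGR 20 nM + NADPH 100 uM (dispensed conc.), cpd preinc 15 min RT; start with NADPH (500 uM addition) then DTNB (15 mM addition). Kinetic TNB absorbance, 405 nm filter. Four-parameter Hill fit across titration.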
Giardia FBPA inh: inhibitors of Giardia lamblia fructose-1,6-bisphosphate aldolase; AID 2451; 0.71% of 290,000 active; Potency, µM (series often up to 59.6 µM), inactives show at the top dose activity, negative = inhibition, hits mostly inhibitors; purified Giardia FBPA; further: potency means the concentration at half of the fitted maximal effect; on the % scale 0 is the no-effect control and ±100 the full control effect; nearly all actives have a fitted effect of over 55% in size
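40 nM FBPA preincubated 10 min at RT with compound (up to 57.5 uM final), then substrate plus GAPDH/TPI/NAD/arsenate coupling and diaphorase/resazurin added. Fluorescence read after 20 min at RT, 525/598 nm.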
LmPK inhibitor: blocks Leishmania mexicana pyruvate kinase activity; Q27686; AID 1721; Potency, µM (top dose mostly 57.5 µM), for the others: top-dose activity change, negative = inhibition, usual class: inhibitors; purified LmPK, Kinase-Glo ATP luminescence, 1 h; 0.37% of 290,000 active; further: potency means the concentration at half of the fitted maximal effect; on the % scale 0 is the no-effect control and ±100 the full control effect
Target sequence (Q27686 whole entry, looked up): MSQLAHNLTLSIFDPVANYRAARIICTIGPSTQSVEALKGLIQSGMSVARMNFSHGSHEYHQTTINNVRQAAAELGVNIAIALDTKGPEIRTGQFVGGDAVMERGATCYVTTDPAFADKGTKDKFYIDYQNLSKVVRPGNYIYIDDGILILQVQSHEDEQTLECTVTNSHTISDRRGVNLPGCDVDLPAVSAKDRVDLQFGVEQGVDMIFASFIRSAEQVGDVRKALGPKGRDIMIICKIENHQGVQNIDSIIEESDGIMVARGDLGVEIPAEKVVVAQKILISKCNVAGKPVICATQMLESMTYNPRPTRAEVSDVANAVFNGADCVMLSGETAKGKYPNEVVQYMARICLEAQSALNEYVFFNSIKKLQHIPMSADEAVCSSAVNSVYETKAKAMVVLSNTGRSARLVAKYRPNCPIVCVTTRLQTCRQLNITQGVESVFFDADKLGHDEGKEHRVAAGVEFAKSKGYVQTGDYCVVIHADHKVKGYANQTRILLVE
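ATP generated from ADP (0.1 mM) and PEP (0.5 mM) by 0.1 nM LmPK over 1 h at room temperature (pH 7.2 imidazole buffer) was detected by coupled luciferase luminescence. Values were normalized to uninhibited and no-enzyme wells.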
An asterisk follows results filed as active; u = inconclusive; x = no result shown; + = active, no number; [ ] = remark or other dose. The sample as a whole holds a higher share of hits than the screen did. Unless noted, the call rests on the fitted dose curve; in most records, active means well fitted curve in the direction sought with a large enough effect; inconclusive means small, poorly fitted or top-dose-only effect, or another doubt; inactive means no such curve, though single readings can be large; an effect the other way counts as inactive or inconclusive.

SMILES	Shiga toxin inh	Tb PYK inh	CHX counter	Sm TGR inh	Giardia FBPA inh	LmPK inhibitor
COc1ccc(C(=O)COC(=O)c2cccnc2Cl)c(OC)c1	72.0*	-1.9%	38.3*	-1.1%	-5.7%	-2.9%
Cc1nnc(SCC(=O)Nc2nsc(-c3ccccc3)n2)s1	29.6	0.5%	15.5*	-8.7%	-9.7%	1.7%
Cc1ccc(CNC(=O)C(=O)NCC(c2ccco2)S(=O)(=O)c2cccs2)cc1 (stereo not given)	x	2.9%	x	u	x	x
CN(C)S(=O)(=O)c1cc(C(=O)Nc2ccccc2C(=O)NC2CC2)ccc1Cl	x	0.0%	x	u	x	x
Clc1cccc(/C=N/N2CCN(Cc3ccccc3)CC2)c1	50.9	0.4%	20.8*	6.3%	1.5%	1.5%
Cc1ccc(NC(=O)CSc2nccn2Cc2ccco2)c(C)c1	60.7*	-5.6%	51.8*	5.0%	14.5%	-7.3%
Cc1ccc2nc3c(cc2c1)c(C)nn3-c1ccccc1	-2.5	-0.1%	-2.4	16.3%	19.6%	-2.7%
CCOc1ccc(CN(C(=O)c2ccco2)C2CCS(=O)(=O)C2)cc1 (stereo not given)	-2.4	-1.4%	-5.3	-30.0%	6.1%	-1.5%
COc1ccc(OC)c(C(=O)COC(=O)c2ccccc2O)c1	110.3*	x	15.6*	1.6%	-7.9%	-0.7%
Cc1ccc(CNCc2c(C(=O)O)c(C)n(Cc3ccc(C)cc3)c2C)cc1	x	9.5%	x	-5.6%	x	x
Cc1ccnc(NC(=O)Cc2ccc([N+](=O)[O-])cc2)c1	57.9	21.7%	18.8*	x	1.3%	1.5%
CCC(=O)Oc1ccc(C(=O)Nc2ccc3c(c2)OCO3)cc1	107.5*	-6.9%	46.4*	x	-2.1%	u
C(=C\c1ccccn1)/c1ccccn1	105.4*	-1.6%	63.5*	0.0%	-10.9%	-20.5%
O=C(CSc1ccc(Cl)cc1)N1CCN(c2ccc(Cl)cc2[N+](=O)[O-])CC1	18.6	-4.9%	1.2	7.6%	x	-0.9%
O=C(NCCc1c[nH]c2ccccc12)c1ccccc1	93.6*	2.1%	38.8*	7.6%	-5.0%	-1.3%
Cc1ccc(NC(=O)CCSc2nnc(C)o2)cc1	2.7	0.4%	6.1	-22.2%	11.7%	-0.7%
COc1ccc(OC)c(CCNC(=O)c2ccc3c(c2)c(C)c(C)n3Cc2ccccc2)c1	x	-0.8%[15.4 µM]	x	11.9%	x	x
O=C1C=CC(=O)N1c1ccc(Sc2ccc([N+](=O)[O-])cc2)cc1	21.8	x	1.0	3.16µM*	-7.5%	u
Cc1nc2scc(-c3ccco3)c2c(=O)n1/N=C/N(C)C	3.5	-9.6%	1.8	25.1µM*	-9.2%	-1.8%
O=C(Nc1ccccc1Br)C(=O)N1CCCC1	+	9.2%	40.0*	4.3%	5.8%	-8.0%
O=c1[nH]c(Nc2ccc(F)cc2)cc2ccccc12	-9.5	-10.4%	5.9	35.5µM*	u	-3.1%
COC(=O)c1ccc(COC(=O)c2cccnc2Cl)cc1	96.9	0.0%	37.2*	-7.0%	x	-7.9%
CCOC(=O)C1=CCN(S(=O)(=O)c2ccccc2C)C1c1cccc(Br)c1 (stereo not given)	x	3.1%	x	x	x	x
C=CCOc1ccc(/C=C/C(=O)OCC(=O)N2CCC(c3ccccc3)=N2)cc1	x	-9.4%	x	-1.1%	x	x
Cc1ccc(/C=N/NC(=O)c2nnn(-c3nonc3N)c2C)o1	-5.5	-8.7%	2.9	-17.0%	x	-10.2%
SMILES	Shiga toxin inh	Tb PYK inh	CHX counter	Sm TGR inh	Giardia FBPA inh	LmPK inhibitor
Cc1cccc(OCc2nc(C)cc(=O)[nH]2)c1	18.1	-8.8%	-0.1	-1.7%	-3.2%	-20.2%
O=C(NCCc1ccccc1)c1cc2ccccc2oc1=O	-7.5	0.6%	-3.9	6.6%	-5.6%	-3.4%
CC(=O)N1N=C(c2ccc(C)cc2)OC1c1ccc(Br)cc1 (stereo not given)	29.8	4.5%	17.4*	-19.4%	u	4.4%
CN1CCc2cc(O)c(O)cc2C1Cc1ccc(O)c(O)c1 (stereo not given)	-17.5	x	-6.5	x	-27.3%	x
Cc1ccc(N2CC(C(=O)Nc3ccc4c(c3)OCCO4)CC2=O)cc1C (stereo not given)	52.8*	8.3%	16.4	-1.7%	6.6%	-5.2%
Cc1ccc(NC(=S)NCCc2ccccc2)nc1	75.6*	-28.7%	25.2*	-34.2%	-3.0%	2.7%
Cc1c(C(=O)O)cccc1-c1ccc(/C=N/n2cnnc2)o1	37.7	-11.8%	28.1*	-30.8%	1.1%	-0.2%
Cc1ccc(-c2cc(C(=O)NCCN3CCOCC3)no2)cc1	25.0*	-5.2%	15.1*	2.7%	-1.2%	-0.9%
CC(C(=O)Nc1ccc(C#N)cc1)N1CCN(C(=O)C2CC2)CC1 (stereo not given)	x	2.8%	x	1.0%	x	x
NS(=O)(=O)c1ccc(Nc2nc(-c3ccc(O)cc3)cs2)cc1	16.7	-2.8%	1.6	-2.7%	-18.3%	-4.8%
CC(/C=C/c1ccccc1)=N\Nc1nc2c(c(=O)[nH]c(=O)n2C)n1CCO	-1.9	0.3%	-0.7	14.1µM*	-27.3%	0.5%
CCOC(=O)c1c(C)oc2cc(Cl)c(O)c(CN(C)C)c12	68.5*	8.1%	39.3*	u	-7.9%	-11.1%
CC(C)c1cc(C(=O)Nc2cccc(C(F)(F)F)c2)no1	121.5*	3.3%	49.7*	0.8%	-8.5%	-7.2%
CCOC(=O)C1CCN(C(=O)CS(=O)Cc2nc(-c3ccc(C)cc3)oc2C)CC1 (stereo not given)	-7.1	1.5%	-1.5	3.98µM*	-5.0%	0.1%
CC(=O)Nc1ccc(NC(=O)CSc2nc3ccccc3nc2N2CCC(C)CC2)cc1	36.1	-1.3%	18.8*	-1.3%	4.4%	-0.3%
O=C(O)CC(C(=O)O)n1nc(-c2ccccc2)cc1-c1ccccc1 (stereo not given)	73.4	3.2%	38.9*	-0.5%	21.5%	11.7%
COc1ccc2c(c1)c1c(c(=O)n(CCc3ccccc3)c(=O)n1Cc1cccc(Cl)c1)n2C	x	-1.3%	x	2.4%	x	x
O=C(Nc1ccc(NC(=O)c2ccco2)cc1)c1cnccn1	58.4	2.3%	25.2*	0.0%	2.0%	-29.5%
NS(=O)(=O)c1ccc(N2C(=O)C(=O)/C(=C(/O)c3ccccc3)C2c2ccc(Cl)cc2)cc1 (stereo not given)	25.0	6.5%	11.2*	0.9%	11.1%	9.8%
CCc1nc(NCc2ccccn2)c2oc3ccccc3c2n1	4.1	-5.2%	-4.4	7.3%	-10.2%	1.1%
CCCc1cc(=O)oc2cc(C)cc(OCC(=O)Nc3ccccn3)c12	11.1	-2.2%	20.1*	-1.4%	5.1%	-2.7%
O=C(O)c1cccc(COc2ccccc2Cl)c1	18.8*	-17.3%	13.6*	-4.1%	u	14.1µM*
